Several values for one entry are separate records, joined by “and”; a condition that tells them apart may be missing. Equal entries are not always repeated. Compounds without any hit were thinned out: in the full panel of roughly 83,000, 20% have a hit.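 Negative percent growth values reflect cell death: -40 means 40% of the cells present at the start died, and -100 means all died.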 Activity calls are given as the source filed them. The calls were made as follows: active = growth percent below 10; inactive = the rest.

Consider ten compounds from PubChem BioAssay (NCI).

What all share (test): NCI-60 one-dose screen, 48 h (100 = growth as untreated, 0 = no growth, -100 = all killed)
Settings in all cases: 10 µM unless noted

The test system of test [1] is HCT-15 colon.
Test [2] relates to HT29 colon.
The test system of test [3] is SNB-75 CNS.
Test [4] concerns SNB-19 CNS.
Test [5] relates to U251 CNS.
Test [6] deals with PC-3 prostate.
Test [7] relates to SK-MEL-5 melanoma.
Test [8] concerns UACC-62 melanoma.
Test [9] relates to LOX IMVI melanoma.
The test system of test [10] is SK-MEL-28 melanoma.
The test system of test [11] is SK-MEL-2 melanoma.
Test [12] relates to EKVX NSCLC.
The test system of test [13] is SN12C renal.
The subject of test [14] is UO-31 renal.
Test [15] concerns TK-10 renal.
For test [16], the system named is ACHN renal.
In test [17] the test system is CAKI-1 renal.
Test [18] deals with HL-60(TB) leukemia.
The test system of test [19] is CCRF-CEM leukemia.
Test [20] concerns A498 renal.

Turning to `Clc1ccc(COC(Cn2ccnc2)c2ccc(Cl)cc2Cl)c(Cl)c1` (centres undefined), the growth in test [1] was 41.9% (inactive) and 46.2% (inactive); in [2] it was 23.4% (inactive) and 31% (inactive); in test [3] it was 78.6% (inactive) and 90.2% (inactive); in [4], 83.4% (inactive) and 83.8% (inactive); in test [5] it was 45.5% (inactive) and 69.4% (inactive); in [6], 40.9% (inactive) and 39.3% (inactive). The growth in [7] was 39% (inactive) and 3.49% (active); in test [8], 41.5% (inactive) and 52.1% (inactive); in test [9], 34% (inactive) and 47.6% (inactive); in test [10], 81.5% (inactive); in test [11], 69.7% (inactive) and 87% (inactive); in test [12], 48.6% (inactive) and 59.2% (inactive). Besides, the growth in test [13] was 53.6% (inactive) and 73.9% (inactive); in test [14], 25.8% (inactive) and 35.5% (inactive); in test [15] it was 62.1% (inactive) and 73.5% (inactive); in [16], 53.8% (inactive) and 72.4% (inactive); in test [17], 29.6% (inactive) and 53.7% (inactive); in test [18] it was -0.421% (active) and 18.6% (inactive). Besides, in [19], the growth was 51% (inactive) and 53.5% (inactive).

Regarding `CCCCOCCOP(=O)(OCCOCCCC)OCCOCCCC`, the growth in test [1] is 101% (inactive); in test [2] it was 104% (inactive); in test [3], 103% (inactive); in [4] it was 98% (inactive); in test [5] it was 106% (inactive); in test [6], 103% (inactive). Also, the growth in test [7] is 99.1% (inactive); in test [8], 93.7% (inactive); in test [9], 91.7% (inactive); in test [10], 117% (inactive); in [11] it was 114% (inactive); in test [12] it was 97.7% (inactive). For the same compound, the growth is 98% (inactive) in [13]; 96.1% (inactive) in [15]; 102% (inactive) in test [16]; 98% (inactive) in [17]; 89.1% (inactive) in test [20]; 84.1% (inactive) in test [18]. Besides, the growth in [19] was 110% (inactive).

As to `COC(=O)C12C3C4C1C1C2C3C41NC(=O)c1csc([C@@H](C[C@H](C(C)C)N(C)C(=O)[C@@H](NC(=O)[C@H]2CCCCN2C)C2CC2)OC(C)=O)n1` (some centres undefined), the growth in [1] was 12.6% (inactive); in test [2], -16.7% (active); in [3], 45.3% (inactive); in test [4], 39.7% (inactive); in [5], 10.8% (inactive); in [6], 23.5% (inactive). The growth in test [7] was -14.7% (active); in test [8] it was 48% (inactive); in [9], 16.3% (inactive); in test [10], 57.8% (inactive); in [11], 19.1% (inactive); in test [12] it was 60.2% (inactive). The growth is 31.1% (inactive) in [13]; 45.6% (inactive) in test [14]; 41.2% (inactive) in test [15]; 36.4% (inactive) in [16]; 38.1% (inactive) in test [17]; 16.5% (inactive) in test [19].

Regarding `Cc1cc[c-]cc1.Fc1c[c-]c(-c2ccccn2)c(F)c1.N#CCC[PH+](CCC#N)c1ccccc1.[Pt+2]`, the growth is 22.1% (inactive) in [1]; 37.2% (inactive) in test [2]; 49.9% (inactive) in [3]; 62.3% (inactive) in test [4]; 56.9% (inactive) in test [5]; 29.4% (inactive) in [6]. Moreover, the growth in test [7] is 68.6% (inactive); in test [8], 9.83% (active); in test [9] it was -2.55% (active); in [10], 42.7% (inactive); in test [11], 59.4% (inactive); in test [12] it was 56.8% (inactive). The growth in test [13] was 23.9% (inactive); in test [15] it was 106% (inactive); in [16], 6.91% (active); in test [17], 14.8% (inactive); in test [20], 52.3% (inactive); in [18], 2.54% (active). For the same compound, the growth in test [19] was 10% (inactive).

As to `C[C@]12CCC3[C@@H](C[C@@H]4SC(Nc5ccccc5)=N[C@@]45CC(=O)CC[C@]35C)[C@@H]1CCC2=O` (some centres undefined), the growth is 1.93% (active) in test [1]; -55.6% (active) in [2]; 41.5% (inactive) in test [3]; 21.9% (inactive) in [4]; -82.4% (active) in test [5]; -16.1% (active) in [6]. Besides, the growth in test [7] is 26.3% (inactive); in test [8] it was -1.09% (active); in test [9], -58.1% (active); in test [11], 6.9% (active); in test [12], 49.4% (inactive); in [13], -8.78% (active). Besides, the growth in test [14] is -89% (active); in test [15], -4.55% (active); in test [16] it was -62.4% (active); in test [17], -45.6% (active); in test [18] it was 6.25% (active); in test [19], 3.23% (active).

In the case of `O=NN1CCCCC1`, the growth is 106% (inactive) in test [1]; 103% (inactive) in test [2]; 82.6% (inactive) in test [3]; 97.8% (inactive) in test [4]; 111% (inactive) in [5]; 110% (inactive) in test [6]. The growth is 106% (inactive) in test [7]; 97.1% (inactive) in test [8]; 100% (inactive) in test [9]; 105% (inactive) in [11]; 126% (inactive) in test [12]; 98.7% (inactive) in [13]. Further, the growth in test [14] is 98.8% (inactive); in [15] it was 110% (inactive); in test [16], 101% (inactive); in test [17], 107% (inactive); in test [20] it was 88.1% (inactive).

Take `CCC1CCC(=O)O1` (centres undefined): the growth is 98.1% (inactive) and 105% (inactive) in [1]; 107% (inactive) and 110% (inactive) in test [2]; 86% (inactive) and 96.4% (inactive) in test [3]; 115% (inactive) and 113% (inactive) in test [4]; 97% (inactive) and 108% (inactive) in test [5]; 97.8% (inactive) and 105% (inactive) in test [6]. For the same compound, the growth in test [7] is 103% (inactive) and 104% (inactive); in test [8], 114% (inactive); in test [9], 97.5% (inactive) and 103% (inactive); in test [11], 94.8% (inactive) and 114% (inactive); in test [12], 111% (inactive); in test [13], 108% (inactive) and 109% (inactive). The growth in [15] is 105% (inactive) and 109% (inactive); in test [16] it was 105% (inactive) and 109% (inactive); in test [17], 104% (inactive); in [20] it was 96.5% (inactive) and 98.6% (inactive); in test [18], 78% (inactive) and 109% (inactive); in test [19] it was 116% (inactive).

In the case of `COc1ccc(N)cc1OC`, the growth is 94.4% (inactive) in test [1]; 105% (inactive) in test [2]; 92% (inactive) in [3]; 117% (inactive) in [5]; 80.1% (inactive) in test [6]; 107% (inactive) in test [7]. The growth in [8] is 97.5% (inactive); in test [9], 105% (inactive); in test [10] it was 112% (inactive); in [11] it was 106% (inactive); in test [12] it was 111% (inactive); in test [13] it was 89.2% (inactive). Besides, the growth in test [14] is 90.5% (inactive); in test [15], 120% (inactive); in test [16], 100% (inactive); in [17] it was 99% (inactive); in test [20], 100% (inactive); in test [18], 114% (inactive).

With `Nc1ccc(P(=O)(O)O)cc1`, the growth in [1] was 97.4% (inactive) and 95.9% (inactive); in test [2], 104% (inactive) and 103% (inactive); in test [3], 95% (inactive) and 94.5% (inactive); in test [4], 108% (inactive) and 107% (inactive); in test [5], 102% (inactive) and 94.7% (inactive); in test [6], 99.5% (inactive) and 92.7% (inactive). In addition, the growth in test [7] was 110% (inactive) and 107% (inactive); in test [8], 110% (inactive) and 99.8% (inactive); in test [9], 89.1% (inactive) and 98% (inactive); in test [11] it was 120% (inactive) and 99.4% (inactive); in test [12] it was 95.7% (inactive); in test [13], 103% (inactive) and 101% (inactive). The growth was 90.8% (inactive) and 91.8% (inactive) in test [14]; 119% (inactive) and 97.4% (inactive) in test [15]; 98.7% (inactive) and 105% (inactive) in test [16]; 102% (inactive) and 99.5% (inactive) in [17]; 105% (inactive) and 108% (inactive) in [20]; 136% (inactive) and 106% (inactive) in test [18]. Also, the growth in test [19] is 97.5% (inactive) and 95.4% (inactive).

As for `COc1cc2c(c(OC)c1OC)-c1ccc(O)cc1[C@@H](NC(C)=O)CC2`, the growth in test [1] is 4.26% (active) and 6.32% (active); in test [2], 5.06% (active); in test [3], 12.7% (inactive) and 14.9% (inactive); in test [4], 27.8% (inactive) and 26.4% (inactive); in test [5], 22.5% (inactive) and 18.3% (inactive); in test [7] it was -24.2% (active) and -61.7% (active). The growth in [8] is 45.6% (inactive) and 24.4% (inactive); in test [9] it was 12.1% (inactive) and 20.2% (inactive); in test [10], 52.3% (inactive) and 40% (inactive); in test [11], 41.3% (inactive); in test [12] it was 44% (inactive) and 22.6% (inactive); in [13], 29.1% (inactive) and 26.9% (inactive). Also, the growth in test [14] was 25.5% (inactive) and 33.2% (inactive); in test [15], 11.1% (inactive) and 38.5% (inactive); in test [16] it was 24.8% (inactive) and 25.8% (inactive); in [17], -5.9% (active) and 16.1% (inactive); in [20] it was -12.9% (active); in test [18], -13.2% (active) and -32.3% (active). For the same compound, the growth in test [19] is 20.6% (inactive) and -8.81% (active).
